SMILES strings stand for the structures. Values joined by “and” are separate entries in the source; they are usually repeats but may differ in a detail not shown here. Equal values may be shown once. About 2,000 (0.91%) of roughly 220,000 compounds were called active. Another 2% or so got no clear call; they are omitted. Rule as the data show it: inconclusive = inhibition above about 80% without an active follow-up result; inactive = below that; test concentration not stated here. The list is a sample of the results. Results with a measured potency or affinity are listed apart.

This experiment is described as follows: M. tuberculosis H37Rv growth inhibitors, H37Rv strain (AID 1626).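 Also: bacteria incubated seven days before Alamar blue readout; 0% = bacteria only wells and 100% = bacteria with antibiotic wells.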 The conditions noted are these: hits give high values, concentration not given here.
Take `CCC(CC)C(=O)N1CCCC(c2nc(-c3cccs3)no2)C1` (configuration not stated): the inhibition is 10% (inactive).
In the case of `CC1(OC(=O)CCc2ccccc2)C(=O)C=C2C=C3CCCN3C=C2C1=O` (configuration not stated), the inhibition was 6.27% (inactive).
For the compound `C/C(Cl)=C/Cn1c(SCC(C)C)nc2c1c(=O)[nH]c(=O)n2C`, the inhibition is 3.03% (inactive).
Regarding `COc1cccc(NC(=O)N2CCOCC2)c1`, the inhibition was -7.85% (inactive).
For `O=C(Oc1ccc(-c2cnc3ccccc3n2)cc1)c1cccc([N+](=O)[O-])c1` the value was 24% (inactive); for `O=C(Oc1ccc(-c2cnc3ccccc3n2)cc1)c1cc([N+](=O)[O-])ccc1Cl`, 71.7% (inactive).
For the compound `O=C(Nc1cccc(-c2cnc3ccccc3n2)c1)c1ccco1`, the inhibition was -2.67% (inactive).
Consider `O=C(Oc1ccc(-c2cnc3ccccc3n2)cc1)c1ccco1`, for which the inhibition was 7.39% (inactive).
For `COc1ccc(OC)c(-c2cc(C(=O)Nc3c(C)nn(Cc4ccccc4C)c3C)no2)c1` the value was 72.8% (inactive).
For the compound `Cc1ccccc1NC(=O)CN1C(=S)NC(C)(C)CC1C` (configuration not stated), the inhibition is 2.34% (inactive).
For `CSc1nnnn1-c1ccc(Cl)cc1`, the inhibition was -2.8% (inactive).
For `Cc1sc2ncnc(Sc3nnnn3-c3ccc(Cl)cc3)c2c1C` the value was -0.98% (inactive); for `Cc1ccc(-n2cccc2C(=O)NS(=O)(=O)c2ccc(C)cc2)cc1`, -6.02% (inactive); for `CCc1ccc(OCC(=O)O/N=C(\N)c2ccccn2)cc1`, 8.77% (inactive).
Consider `O=C(CSc1nc(-c2ccccc2)c(-c2ccccc2)[nH]1)NCC1CCCO1` (configuration not stated), for which the inhibition is -3.58% (inactive).
Regarding `N#CC1=C(S)N(c2ccccc2)C(c2ccc(-c3cc(Cl)ccc3Cl)o2)NC1=O` (configuration not stated), the inhibition was 9.36% (inactive).
For `N#CC1=C(S)N(c2ccccc2)C(c2ccc(-c3cccc(Cl)c3)o2)NC1=O` (configuration not stated) the value was 4.44% (inactive); for `C/C=C/c1ccc(OCCCCNCc2ccco2)c(OC)c1`, -4.41% (inactive); for `CCCN(CCC)C(=O)CC(c1ccccc1)c1ccc(C)cc1O` (configuration not stated), 2.31% (inactive).
As to `CCN(CC(=O)NCCC1=CCCCC1)S(=O)(=O)c1ccccc1`, the inhibition was -1.16% (inactive).
As for `CCOC(=O)N1CCN(C(=O)c2ccc3nc(N4CCCCC4)sc3c2)CC1`, the inhibition was -6.19% (inactive).
Take `COc1cccc(N2CCN(C(=O)c3ccc4nc(N5CCCCC5)sc4c3)CC2)c1`: the inhibition is 5.19% (inactive).
The value for `CSCCNC(=O)c1cccc(Cl)c1` was 3.62% (inactive); that for `Cn1c(=O)c2c(nc(CN3CCOCC3)n2CC(=O)c2ccccc2)n(C)c1=O` was -10.9% (inactive); that for `CN1CCN(c2ncnc3c2c(-c2ccccc2)cn3-c2ccc(F)cc2)CC1` was 5.53% (inactive).
Regarding `Cc1scc(C(=O)N/N=C/c2ccc(OCC(C)C)cc2)c1C`, the inhibition was 6.9% (inactive).
With `COc1ccc(/C=C/c2ccncc2)cc1`, the inhibition is -1.37% (inactive).
With `Cc1ccc(-c2cc(-c3ccc(C)cc3)[n+](C)o2)cc1`, the inhibition is -0.95% (inactive).
Turning to `COc1cccc(NC(=O)Cn2c(CCC(=O)O)ccc2-c2cccs2)c1`, the inhibition was -0.82% (inactive).
Regarding `Cc1ccccc1NC(=O)c1ccc(CSc2ncccn2)cc1`, the inhibition is 5.28% (inactive).
For `O=C(NCc1ccc(F)cc1)c1ccc(N2CCc3ccccc32)c([N+](=O)[O-])c1` the value was 13.9% (inactive).
In the case of `CCn1cc(CNC(=O)c2ccc(C)s2)cn1`, the inhibition is -1.4% (inactive).
The value for `CCn1cc(CNC(=O)c2cccc([N+](=O)[O-])c2)cn1` was -9.32% (inactive); that for `CS(=O)(=O)c1ccc(C(=O)NCc2ccc(F)cc2)cc1` was -6.92% (inactive).
On to `CCOc1ccc(NC(=O)N2CCN(S(C)(=O)=O)CC2)cc1`, for which the inhibition is -3.68% (inactive).
For `COc1ccc(-n2cnc3c(sc4nccc(N(C)C)c43)c2=O)cc1`, the inhibition is 10.5% (inactive).
For `COc1ccc(C=C2C(=O)OC(C)(C)OC2=O)cc1OC` the value was -16.1% (inactive); for `CN(C)c1ccc(C=C2C(=O)OC(C)(C)OC2=O)cc1`, -0.63% (inactive).
Consider `COC(=O)CN(c1ccccc1)S(=O)(=O)c1cc(Br)ccc1OC`, for which the inhibition is 5.26% (inactive).
Regarding `CCOC(=O)Cc1csc(NC(=O)c2ccc(C)cc2)n1`, the inhibition was -1.68% (inactive).
`CCOC(=O)Cc1csc(NC(=O)c2cc3c(s2)CCCC3)n1`: the inhibition was 6.6% (inactive).
For `COc1ccccc1/C=C/C(=O)c1ccc(NC(C)=O)cc1`, the inhibition is 94.1% (inactive).
Regarding `CSc1ccc(/C=C/C(=O)c2ccc(NC(=O)C(C)C)cc2)cc1`, the inhibition is 75.2% (inactive).
For `Cc1ccc(/C=C/C(=O)c2ccc(O)cc2)cc1` the value was 11.5% (inactive); for `CCOC(=O)Nc1ccc(C(=O)/C=C/c2ccccc2)cc1`, 10.2% (inactive); for `CCOc1ccc(C(=O)/C=C/c2ccc(SC)cc2)cc1`, -1.12% (inactive).
On to `CSc1ccc(/C=C/C(=O)Nc2ccccc2)cc1`, for which the inhibition is 33.9% (inactive).
As for `O=C(Nc1nnc(CC2=CCCCC2)s1)Nc1ccccc1F`, the inhibition was -2.47% (inactive).
Consider `Cc1nnc2c3ccccc3c(-c3ccccc3)nn12`, for which the inhibition was 5.99% (inactive).
In the case of `CCCC(=O)c1c[nH]c(C(=O)NCc2ccco2)c1`, the inhibition is -9.43% (inactive).
Turning to `Cc1ccc(Cn2cc(/C=N/NC(=O)Cc3nnc(NC(=O)c4ccc(C)cc4)s3)c3ccccc32)cc1`, the inhibition was 7.8% (inactive).
`O=C(CCNC(=O)c1ccco1)NCc1ccccc1`: the inhibition was 0.15% (inactive).
The value for `COc1ccc(N2CCN(c3nc(NCCc4ccc(OC)c(OC)c4)nc(OC)n3)CC2)cc1` was 34.2% (inactive); that for `COc1ccc(CCNc2nc(N3CCOCC3)nc(N3CCOCC3)n2)cc1OC` was 8.14% (inactive); that for `CC(C)CCN1CCN(Cc2ccc(C#CC(C)(C)O)s2)CC1CCO` (configuration not stated) was 9.71% (inactive).
On to `CC(=O)c1ccc(-c2ccc(C(=O)N3CCCc4ccccc43)o2)cc1`, for which the inhibition is 17.9% (inactive).
Take `CSc1sc(-c2ccnc(=S)[nH]2)c(-c2ccccc2)c1C#N`: the inhibition is -4.19% (inactive).
As to `COc1ccccc1NC(=O)CSCc1nc2ccccc2[nH]1`, the inhibition was -0.98% (inactive).
In the case of `CCOC(=O)N1CCN(CCC(=O)Nc2cccc(Br)c2)CC1`, the inhibition is -0.92% (inactive) and -12.2% (inactive).
`O=C(CNCc1ccccc1)Nc1ccc(F)cc1`: the inhibition was -5.31% (inactive).
The value for `COC(=O)Nc1ccc(Oc2ccccc2)cc1` was -4.37% (inactive).
For `Cc1ccc(NC(=O)CNCc2ccccc2)c(Br)c1`, the inhibition was -0.29% (inactive).
For `CCOC(=O)N1CCN(CCC(=O)Nc2ccc(Br)cc2)CC1` the value was -16.8% (inactive); for `O=C(CSCc1nc2ccccc2[nH]1)Nc1ccccc1`, 0.99% (inactive).
For the compound `Cc1ccc(C(=O)NCc2ccccc2)cc1Br`, the inhibition was -8.73% (inactive).
The value for `CCc1cccc(NC(=S)N(CCCN2CCOCC2)C(C)c2cc3cccc(OC)c3o2)c1` (configuration not stated) was -11.9% (inactive); that for `COc1ccc(CNC(=O)CCSCc2cccc(Cl)c2)c(OC)c1` was -4.73% (inactive); that for `O=C(Nc1nc(-c2ccc(S(=O)(=O)N3CCCC3)cc2)cs1)c1ccco1` was 7.57% (inactive).
`COCCOCCn1c(/C=C/c2ccccc2)nc2ccccc21`: the inhibition is 11% (inactive).
Regarding `O=S(=O)(NCc1ccccc1)c1ccccc1Br`, the inhibition is 4.19% (inactive).
For `CCN(CC)S(=O)(=O)c1ccc2c(c1)nc(CCC(=O)Nc1ccccc1Cc1ccccc1)n2CC` the value was -0.79% (inactive); for `COc1ccc(/C=C2\SC(=S)NC2=O)cc1OS(=O)(=O)c1ccc(NC(C)=O)cc1`, -3.97% (inactive); for `Cc1ccccc1N(CC(=O)Nc1ccccc1C(=O)O)S(C)(=O)=O`, -1.04% (inactive).
The value for `CCN(CC)c1nc(-c2nn[nH]n2)nc(N(CC)CC)n1` was -3.01% (inactive); that for `O=C(O)/C=C\C(=O)Nc1ccc(Oc2ccccc2)cc1` was -4.64% (inactive).
For the compound `CCOC(=O)C(=O)Nc1ccc(Oc2ccccc2)cc1`, the inhibition is -13.3% (inactive).
With `CC(C)(C)NC(=O)C1CC(=O)OC12CCOC(C)(C)C2` (configuration not stated), the inhibition is 0.06% (inactive).
Regarding `COC(=O)CN(c1ccccc1)S(=O)(=O)c1ccc(F)cc1`, the inhibition is -4.89% (inactive).
For `O=[N+]([O-])C(=c1ccc2c(c1)N1C3=C(CCCC3)CC3CCCCC31N=2)[N+](=O)[O-]` (configuration not stated) the value was -8.62% (inactive); for `CC(=O)c1ccc(NC(=O)CSC(C)C)cc1`, 0.93% (inactive).
For `O=C(CSCC(=O)NC1CC1)Nc1ccccc1` the value was -9.05% (inactive); for `CC(=O)c1ccc(NC(=O)CSCCO)cc1`, -4.48% (inactive).
For `O=C(CSCC(=O)NC1CCCC1)Nc1ccccc1` the value was 6.01% (inactive); for `CC(=O)Nc1ccc(S(=O)(=O)N2CCN(C(C)CCc3ccccc3)CC2)cc1` (configuration not stated), -9.9% (inactive).
For the compound `CCc1ccc(OCCCC(=O)O)c(Br)c1`, the inhibition was -8.18% (inactive).
For `COC(=O)c1ccc(COc2ccc3c4c(c(=O)oc3c2)CCC4)o1` the value was -7.47% (inactive); for `Cc1cc(C)n2nc(SCC(=O)N/N=C/c3cccc(Br)c3)nc2n1`, -4.74% (inactive); for `O=C(NC1(C(F)(F)F)C(=O)Nc2c1c(=O)[nH]c(=O)n2Cc1ccco1)C1CC1` (configuration not stated), 1% (inactive).
Regarding `C=CCNC(=O)CSc1nnc(-c2ccccc2Cl)n1-c1c(C)n(C)n(-c2ccccc2)c1=O`, the inhibition was -3.15% (inactive).
For `COc1ccc(CCNC(=O)CSc2cn(Cc3cccc(C)c3)c3ccccc23)cc1OC` the value was 4.76% (inactive); for `CCc1nc2c(c(=O)[nH]1)C1(CCCC1)Cc1ccccc1-2`, 12.8% (inactive); for `O=c1[nH]c(CN(CCO)CCO)nc2c1C1(CCCCC1)Cc1ccccc1-2`, 8.33% (inactive).
Turning to `O=c1[nH]c(NCCO)nc2c1C1(CCCCC1)Cc1ccccc1-2`, the inhibition was -9.4% (inactive).
With `O=c1[nH]c(NCCO)nc2c1C1(CCCC1)Cc1ccccc1-2`, the inhibition was -4.7% (inactive).
For `COc1cccc2c3c(c(C)nc12)CC(C)O3` (configuration not stated) the value was -3.67% (inactive); for `Cc1cc2c(C)nc3ccccc3c2o1`, -3.45% (inactive).
As for `Cc1cc(C(=O)NNC(=O)CCCCC(=O)NNC(=O)c2cc(C)[nH]n2)n[nH]1`, the inhibition is 1.69% (inactive).

Usually inhibition stands for the change of the read-out against control, counted positive when it falls.

The record behind these values is PubChem BioAssay AID1626 (SRMLSC, 2009).
